A selection: hits, their analogues and other compounds. The true share with any hit is near 6.5%.
Vaccinia mCherry – vaccinia inhibition (mCherry reporter); Vaccinia virus mCherry reporter infection, fluorescence; Potency, µM (titrated, usually from 36.5 µM), actives largely listed as inhibitors; 310,000 tested, 0.63% active; AID 720579; calls by dose curve; tested in A549 cells; also: nearly all actives have a fitted effect of over 35% in size
Marburg entry inh – blocks Marburg virus binding to or entry into cells. 300,000 tested, 1.8% active. AID 540276. Potency, µM (doses to about 37.8 µM), hits mostly inhibitors. Marburg virus pseudotyped entry inhibition, cell reporter; calls by dose curve; tested in HEK293 cells
HCMV antiviral – blocks human cytomegalovirus replication; activity change, negative = inhibition, % at 57.5 µM; HFF cells, HCMV-luciferase reporter, 72 h; hits give low values; 410,000 tested, 4.5% active; in the data active = activity change below about -60%; inconclusive = no clear call, values can overlap the other calls; inactive = above about -39%
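Steps: HFFs plated, 16 h 37C; compounds added; HCMV-luciferase added to MOI 1 PFU/cell; 72 h 37C; OneGlo reagent, 5 min room temperature; luminescence read, normalized to controls.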
FMDV inh – foot and mouth disease virus antiviral activity | 410,000 tested, 1.2% active | Potency, µM (doses to about 57.9 µM), most hits filed as inhibitors | AID 1159524 | FMDV antiviral cell-based qHTS; calls by dose curve; tested in HEK293T cells; also: read-out not given here; nearly all actives have a fitted effect of over 45% in size
Vaccinia Venus – vaccinia inhibition (Venus reporter) | 330,000 tested, 0.46% active | Vaccinia virus Venus reporter expression, fluorescence | Potency, µM (top dose mostly 36.5 µM), most hits filed as inhibitors; calls by dose curve; tested in A549 cells; also: nearly all actives have a fitted effect of over 30% in size
Lassa entry inh – inhibitors of Lassa virus binding or cell entry. Lassa virus pseudotype entry inhibition, cell reporter. Potency, µM (doses to about 37.9 µM), usual class: inhibitors. 300,000 tested, 1.2% active. AID 540256; calls by dose curve; tested in HEK293 cells; also: nearly all actives have a fitted effect of over 50% in size
Hits are given with their value; . = inactive; ? = inconclusive; / = no result given; + = active, no number; ! = a repeat was not active.

SMILES	Vaccinia mCherry	Marburg entry inh	HCMV antiviral	FMDV inh	Vaccinia Venus	Lassa entry inh
CCc1cccc(NC(=O)Nc2csc3c2CCCC3)c1	.	?	.	.	.	/
Cc1ccc(C(C)NC(=S)NCc2ccc(F)cc2)cc1C (stereo unspecified)	/	/	-82	.	/	/
COc1ccc(S(=O)(=O)N2CCCCCC2)cc1N(C)S(=O)(=O)c1ccc(Cl)cc1	?	?	-60.5	/	.	.
O=C(N/N=C/c1ccc(-c2ccc([N+](=O)[O-])cc2)o1)C(O)c1ccccc1 (stereo unspecified)	?	?	.	.	.	.
CCn1c(=O)n(CC2CCC(C(=O)NC(C)C)CC2)c(=O)c2sccc21 (stereo unspecified)	.	/	.	.	.	.
Clc1ccc(Nc2nccc3[nH]c(-c4ccccc4)nc23)cc1	/	/	.	/	/	/
CN(CC1COc2ccccc2O1)c1nc(-c2cccnc2)nc2ccccc12 (stereo unspecified)	?	2.6µM	.	25µM	.	?
COc1ccc(O)c(CN2CCOc3c(cc(-c4cccc(OC)n4)cc3OC)C2)c1	.	/	/	.	.	/
c1ccc(Cn2c(CNc3nc4ccccc4n3CCN3CCCCC3)nc3ccccc32)cc1	/	?	.	?	.	?
Cc1cccc(C)c1NC(=O)c1cc(S(=O)(=O)N2CCc3ccccc3C2)ccc1F	.	/	.	?	.	?
FC(F)(F)c1ccccc1-c1cc(N2CCNCC2)ncn1	.	/	/	.	.	/
CC(C)CC1C(=O)N(Cc2cn(CCC3OCCO3)nn2)CCS(=O)(=O)N1Cc1ccc(-c2ccc(F)cc2)cc1 (stereo unspecified)	.	/	.	.	.	.
CCC(=O)Nc1ccc(N2CCCCC2)c(C(=O)Nc2ccc(OC)cc2)c1	?	?	-81	.	.	.
CN(C)CC[C@H](c1ccc(Br)cc1)c1ccccn1	/	8.9µM!	/	/	/	/
Cc1cc(C)n(-c2ccc(C(=O)Nc3ccc(N4CCOCC4)cc3)cc2)n1	/	.	.	.	?	.
COc1ccc2[nH]c(C)cc(=O)c2c1	/	.	.	.	.	.
COc1ccc2oc(C(=O)Nc3nnc(C)s3)c(C)c2c1	.	?	.	?	.	7.1µM
C=CCn1c(N/N=C/c2ccc(O)cc2)nc2ccccc2c1=O	/	/	-65	.	/	/
COCC1CCCN(c2nc(CN3CCN(C(=O)c4ccco4)CC3)nc3ccccc23)C1 (stereo unspecified)	.	/	/	.	.	/
CCCCCCc1cc2cc(S(=O)(=O)c3ccc(F)cc3)c(=O)oc2cc1O	.	.	.	?	.	.
C/C(CCN1CCCc2nc(C)c(C)cc21)=N\O[C@H](C)c1cn([C@@H]2COC[C@H]2O)nn1	/	.	/	/	/	/
Cc1nc2sccn2c(=O)c1CCN1CCC(=C(c2ccc(F)cc2)c2ccc(F)cc2)CC1	.	20µM	.	.	.	11.6µM
C#CCOCCOCCOCCNc1nc(N2CCN(C(=O)CCCCCCCCCCNC(=O)Cn3cc(CCCCCN)nn3)CC2)nc(N2CCN(C(=O)CCCCCCCCCCNC(=O)[C@H]([C@@H](C)CC)n3cc(CCCCN=C(N)N)nn3)CC2)n1	?	/	/	.	5.6µM	/
Cn1cnnc1SCC(=O)Nc1ccccc1Sc1ccccc1	/	.	-63	.	.	.
Cc1cccc(N2CCN(S(=O)(=O)c3cc(-c4cc(C)no4)ccc3C)CC2C)c1 (stereo unspecified)	/	/	?	.	/	/
SMILES	Vaccinia mCherry	Marburg entry inh	HCMV antiviral	FMDV inh	Vaccinia Venus	Lassa entry inh
Cc1ccc(C(O)(c2ccccc2)c2ccccc2C(C)N(C)C)c(C)c1 (stereo unspecified)	?	5.8µM	?	/	?	8.2µM
O=C(NCCc1ccc(Cl)cc1)c1ccc(Nc2nc3ccccc3n3nnnc23)cc1	?	?	.	?	.	?
CC(C)C(=O)NC(c1cccs1)c1cc([N+](=O)[O-])c2cccnc2c1O (stereo unspecified)	11µM	?	/	.	?	.
COc1cccc(Cn2c(=O)c(-c3ccc(Cl)cc3)nc3cnc(OC)nc32)c1	/	/	/	.	/	/
C[C@@H]1COc2cc(NCCO)ccc2S(=O)(=O)N1	/	/	.	/	/	/
Cc1nc(C2CCC3C4CCC5=CC(=O)CC[C@]5(C)C4CC[C@]23C)cs1 (stereo partly specified)	/	/	-91	/	/	/
COCCN1C(=O)CCC1(C)c1nnnn1-c1c(C)cccc1C (stereo unspecified)	.	/	.	.	.	/
O=C(Nc1ccc2oc(-c3ccccc3F)nc2c1)c1ccc2c(c1)OCCO2	.	?	?	35µM	.	.
CCOc1ccc(OCc2ccc(C(=O)NN=Cc3ccc[nH]3)cc2)cc1	?	0.28µM	+	.	?	?
O=C(Nc1ccc(CN2CCS(=O)(=O)CC2)cc1)c1ccc(C(F)(F)F)cc1	.	?	-61	?	.	.

Screening results: PubChem, National Center for Advancing Translational Sciences (NCATS)
